# The sample as a whole holds a higher share of hits than the screen did.
# Tgondii IFNg: T. gondii growth inhibition with IFN-gamma, primary screen, cell-based; activity change, negative = inhibition, % (no concentration beside the values); Toxoplasma gondii growth in IFN-gamma-treated host cells; hits give low values; 69,000 tested, 3.8% active; AID 1259416, 2018; in the data active = activity change below about -70%, passing the limit was not always enough;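 also: host cells are HeLa cells infected with Toxoplasma gondii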
# * = called active by the depositor; ! = not confirmed by another sample.
SMILES,Tgondii IFNg
CSc1ssc(=Nc2ccc(F)c(F)c2)c1-c1ccccc1,-71*
CC(=O)N1CC(=O)N(c2ccccc2)CC12CCN(C(=O)N1CCCC1)C2 (stereo not drawn),1
O=C(Nc1cccc(-c2nc3ccccc3o2)c1)c1ccccc1,-12
O=C(Nc1cccc(Cl)c1)c1c(O)c2cccnc2n(-c2cccc(F)c2)c1=O,-32
CO[C@H]1/C=C\C=C(/C)C(=O)NC2=CC(=O)C(NCCN(C)C)=C(C[C@@H](C)C[C@H](OC)[C@H](O)[C@@H](C)/C=C(\C)[C@@H]1OC(N)=O)C2=O,-82*!
CC(C)N1CCNC(=O)C1CC(=O)N1CCc2[nH]c3ccc(Cl)cc3c2C1 (stereo not drawn),4
Cc1ccc2c(C)c(C(=O)N3CCC(c4ccccc4C(=O)O)C3)oc2c1 (stereo not drawn),4
S=C(Nc1ccc(Oc2ccc(Cl)cc2)cc1)Nc1cccc(Cl)c1Cl,-32
O=C(Nc1ccc(OC(F)(F)F)cc1Br)c1cnccn1,-110*
CC(C)(C)c1cc(C(F)(F)F)nc(SCCCNC(=O)CCc2ccccc2)n1,-74*
CCN(CC)c1ncc2c(NCc3ccccc3)nc(SCc3ccccc3)nc2n1,-110*
Cc1c(NCc2cccnc2)cccc1C(=O)NCc1cc(C(C)(C)C)n[nH]1,-44
CN(C)C(=O)c1ccc2ncnc(N3CCCC3)c2c1,7
CS(=O)(=O)N1CCC2(CC1)OCCN(c1ncccn1)c1ccccc12,3
COc1ccc(CN2C[C@H]3OCCN(C)[C@H]3C2)cc1,-1
O=C(Nc1cccc(F)c1)c1nc(Nc2ccccc2)c2ccccc2n1,66
CC1CCCCN1C(=O)c1ccn(-c2ccc3ccccn23)n1 (stereo not drawn),-20
Cc1ccc(CN2CCN(Cc3cnc(C)[nH]3)CC2=O)cc1,1
O=S(=O)(Cc1ccccc1)N1CCCC1c1ccccn1 (stereo not drawn),5
COc1ccc(-c2ccc(N)nc2)c(C)c1,5
CCOc1ccc(-c2nc3c(s2)CN(S(=O)(=O)c2cccc(F)c2)CC3)cc1,33
Cc1nccc([C@H]2C[C@H]3CCN(C(=O)CN(C)C)C[C@@H]3O2)n1,-47
O=C1c2cccc3cccc(c23)C(=O)N1CCO,-27
Cc1ccc(N2CC3(CCN(C(=O)Nc4ccc(F)cc4)C3)CC2=O)cc1 (stereo not drawn),-11
Cc1cccc(NCc2c(C#N)c3ccccc3n2C)c1,230
SMILES,Tgondii IFNg
COCCN(C)C(=O)c1ncn2c(C3CCN(C(C)=O)CC3)ccnc12,-40
CCn1c(C2CCCN(C(=O)Nc3cccc4ccccc34)C2)n[nH]c1=O (stereo not drawn),16
Cc1cccc(-c2nnc(-c3nc(NCCc4ccco4)c4ccccc4n3)o2)c1,-100*
CCCCCOC(=O)Nc1ccc(S(=O)(=O)Nc2ccc(Br)cc2)cc1,-87*
Cc1cc(F)ccc1NC(=O)c1c(O)c2ccccc2n(-c2ccccc2)c1=O,16
Cc1cc(C)n(Cc2nc(-c3ccc(NC(=O)/C=C/c4ccccc4)cc3)oc2C)n1,-43
COc1ccccc1C(=O)Nc1cc2cc(Br)ccc2oc1=O,13
CCC(CC)CNCC1Cn2nnc(-c3cncnc3)c2CO1 (stereo not drawn),20
Cc1ccccc1CNC(=O)c1nc(N2CCOCC2)c2ccccc2n1,-35
COc1cccc(C(=O)Nc2cccc(C(=O)OCC(=O)Nc3cc(C)on3)c2)c1,-8
Cc1ccc(C(=O)N2CCC3(CCC(COCC4CC4)N3C)CC2)cc1 (stereo not drawn),-3
c1ccc(CN(Cc2ccccn2)Cc2cccs2)cc1,14
Cc1ccc(-c2noc(-c3ccc(N4CCC(N5CCCCC5)CC4)nc3)n2)cc1,4
COc1ncccc1CN1CCC2(CCN(c3cccnc3)C2=O)C1 (stereo not drawn),0
c1ccc(C(c2ccccc2)c2nc(CSc3nnnn3-c3ccccc3)no2)cc1,-21
CCOc1ccccc1-c1nc(CN(c2cccc(OC)c2)S(=O)(=O)c2ccccc2)c(C)o1,-24
CCN1c2cc(C)ccc2-n2cccc2C12CCN(S(=O)(=O)c1ccccc1)CC2,-79*
Cc1ccc(-c2ncc(CN3CCN(S(=O)(=O)N4CCCC4)CC3)cn2)cc1,6
CC(=O)N1CCCC(Cc2nccnc2C(=O)O)C1 (stereo not drawn),-9
COc1cc(C)c(-c2csc(NC(=O)CCc3c(C)nc(N)nc3C)n2)cc1C,2
COc1cc(OC)c(NC(=O)c2nc(Nc3ccc(C)cc3)c3ccccc3n2)cc1Cl,35
CCC(C)(C)C(=O)N1CCC(CO)(CCOc2ccccc2)CC1,66
O=C(Cn1ncc2c(N3CCCCC3)ncnc21)N1CCN(c2cccc(C(F)(F)F)c2)CC1,-69
Cc1ccc(CNC(=O)c2nc(Nc3ccccc3)c3ccccc3n2)cc1,57
c1cc(CC2CCCNC2)c2cccnc2c1 (stereo not drawn),6
SMILES,Tgondii IFNg
COC(=O)c1ccccc1-c1ccccc1C(=O)OC,-59
CCCCCCSc1ncc(C#N)c(N)n1,-5
NC(=O)C(c1ccccc1)(c1ccc(F)cc1)c1ccc(F)cc1,15
O=C(NCCc1csc(-c2ccccc2)n1)C1CCN(S(=O)(=O)c2cccc(Cl)c2)CC1,1
CCOc1ccc(S(=O)(=O)NCCc2sc(-c3cccc(F)c3)nc2C)cc1,2
CC(Nc1ccc(-c2nccn2C)nn1)c1ccccc1 (stereo not drawn),205
Cn1nc(C(=O)N2CCCC3(CC2)CNC(=O)O3)c2c1CCCC2 (stereo not drawn),155
CS(=O)(=O)N1Cc2ccccc2C2(CCN(C3CCOCC3)CC2)C1,47
CC(=O)N1CC2(CCN(C(=O)Cc3ccsc3)CC2)CC1C(=O)O (stereo not drawn),8
CCN(CC)CCCC(C)Nc1c2ccc(Cl)cc2nc2ccc(OC)cc12 (stereo not drawn),-72*!
C[C@@H]1CN([C@@H](C)CO)C(=O)Cc2cc(NS(=O)(=O)c3ccc(Cl)cc3)ccc2O[C@@H]1CN(C)C(=O)Nc1ccc(C(F)(F)F)cc1,-79*
Cc1cccc(-c2ccc([C@H]3[C@H]4CN(S(=O)(=O)c5ccccc5F)CCCCN4[C@H]3CO)cc2)c1,-40
Cc1oc(-c2ccc(C(=O)NCCC(C)C)cc2)nc1CN1CCc2ccccc21,64
Cc1cc(NC(=O)COc2ccccc2C(C)(C)C)n(Cc2cccnc2)n1,5
CCCNc1nc(-c2nnc(-c3cccc(C)c3)o2)nc2ccccc12,-98*
CC1CCCN(c2ncc3c(n2)[C@H]2CN(C(=O)c4ccccc4)C[C@@H]2S(=O)(=O)C3)C1 (stereo partly drawn),78
CCOC(=O)C1CCN(C(=O)c2oc3ccc4c(c3c2C)C(O)CC2(CCCCC2)O4)CC1 (stereo not drawn),-81*
COC(=O)c1ccc2nc(N)sc2c1,-28
CC(C)(C)C1CCc2nc(NC(=O)CCc3nc(-c4ccccn4)no3)sc2C1 (stereo not drawn),-41
COc1ccccc1OC(C)C(=O)NCC1CCC(c2[nH]ncc2-c2ccncc2C)CC1 (stereo not drawn),-36
COc1cccc(-c2nc(Cn3nnc(C(=O)Nc4cc(F)ccc4C)c3C)c(C)o2)c1OC,97
Cc1cc(N2CCCN(Cc3cccc(OCC(N)=O)c3)CC2)ccn1,-42
O=C(Cn1ncc2c(N3CCCCCC3)ncnc21)NCc1ccccc1Cl,37
CN1C(=O)CCc2cc(NS(=O)(=O)c3ccc(Br)cc3)ccc21,-95*
COC(=O)c1c(NCc2ccc(F)cc2F)c2cc(F)ccc2[nH]c1=O,6
CO[C@@H]1CN(C)C(=O)c2cc(NC(=O)c3cccc(F)c3)ccc2OC[C@@H](C)N(C)C[C@@H]1C,-75*
Cc1nc(C(=O)Nc2ccccc2Cl)cc2c1[nH]c1ccccc12,-81*
Cc1ccccc1CCNC(=O)c1ccc(-c2nc(CN3CCN(c4ccccc4)CC3)c(C)o2)cc1,-71*
O=C(Nc1cc(Cl)ccc1O)c1ccccc1CN1CCOCC1,155

# Assay outcomes from PubChem BioAssay.
